About 13,000 (27%) of roughly 48,000 compounds showed an effect of 50% or more. This is one part of the list.
tested on: Wolbachia pipientis; experiment: Anti-Wolbachia Cell-Based Screen; type: functional; set-up: scale not given: in the data most compounds retested in dose-response had high values; conditions: 5 µM

Compound	Percent Effect [%]
COc1ccc(CN2Cc3cn(C)nc3C(COCC3CC3)C2)cc1 (stereo not given)	10.23
O=C(NCCCn1cccn1)c1csc2c1CCCC2	-1.067
CC(C)C1=NOC(c2nc(-c3cccc(Cl)c3)no2)C1 (stereo not given)	-9.721
COCCNC(=O)c1cc2c(s1)CCN2C(=O)c1ccccc1	3.263
Cc1ccccc1C(=O)NC[C@@H]1CCN(C(=O)C2(O)CCCC2)C[C@H]1O	-6.733
O=C(NCC1CCOC1)c1csc(-c2ccco2)n1 (stereo not given)	5.751
CCCS(=O)(=O)N1CCc2nc(N3CCOCC3)nc(N(C)C)c2C1	5.75
COc1ccc(C(CNC(=O)Nc2cn[nH]c2)N2CCOCC2)cc1 (stereo not given)	-0.482
COc1cccc(-c2cnc3n2CCC32CCN(S(C)(=O)=O)CC2)c1	-9.63
O=C(c1ccc2cccnc2n1)N(Cc1ccsc1)CC1CCCO1 (stereo not given)	-29.46
COc1ccccc1C(C)CC(=O)N1CC[C@H](O)C1 (stereo not given in full)	18.86
O=C(c1ccsc1)N1C[C@@H]2CCN(C(=O)c3cscn3)[C@@H]2C1	98.94
CNc1nc2c(c(C(=O)N3CCCC3)n1)CN(C(=O)c1cccs1)CC2	93.6
CC(=O)N1CCCN(CCCSc2ccccc2Cl)CC1	-4.168
Cc1nn(C)c(C)c1C1CCCN1Cc1cccc(C(=O)N(C)C)c1 (stereo not given)	-5.304
COc1ccc(CNC(=O)NCCc2nc(C)c(C)s2)cn1	-8.722
COc1ccc(CN2C[C@@H]3CN(C(=O)c4ccsc4)C[C@@H]3C2=O)cc1	-7.26
CCc1oc(C(=O)N2CC[C@H]3CC[C@@H](C2)N3)cc1CN(CC)CC	112
COC(=O)C(C)N1CCCc2cc(OC)ccc2C1 (stereo not given)	-9.406
Cc1cc(C)n(CC(=O)N2CCC(NS(=O)(=O)c3ccccc3)CC2)n1	-8.172
COc1ccc2nnc(CCC(=O)Nc3nc4c(s3)CCCCC4)n2n1	106.8
CC(C)c1nccn1-c1cncc(C2CCCN2Cc2cccnc2)n1 (stereo not given)	151.3
FC(F)(F)CCc1ccnc(N[C@H]2CC[C@H](n3cnnc3)CC2)n1	-3.85
Cc1nc2cc(C(=O)N3CCn4c(nnc4C4CC4)C3)ccc2s1	86.87
Cn1nc(COc2cncnc2)c2c1CCN(Cc1ccccn1)C2.O=C(O)C(F)(F)F	8.456

Compound	Percent Effect [%]
CN(Cc1cccnc1)Cc1cn2c(n1)CN(C1CCOCC1)CC2	108.1
CC(=O)N1C[C@H](NC(=O)c2csc(C(C)C)c2)[C@@H](C(C)C)C1	-7.601
COc1ccc(S(=O)(=O)Nc2cccnc2-n2cncn2)c(C)c1	-3.562
O=C(CCN1CCCCC1c1cc2ccccc2[nH]1)N1CCOCC1 (stereo not given)	-12.84
CC(C)=CCN1CCN(Cc2ncc[nH]2)[C@H]2CS(=O)(=O)C[C@H]21	-11
CCn1ccnc1CNc1nccc(-c2cn(C)nc2C)n1	-3.456
CCc1nc(C2CCCN(C(=O)c3ccncc3)C2)no1 (stereo not given)	123.6
O=C(CCc1ccccc1)NCC1CCN(Cc2cccs2)CC1	102.9
COc1ccccc1CC1CCCN(C(=O)c2cn[nH]c2C)C1 (stereo not given)	-7.935
CN(CCc1ccccc1)C(=O)c1cc(CN2CCC(O)CC2)on1	-17.23
CCc1nnc(CNCC2CCN(CC(O)c3ccccc3)CC2)o1 (stereo not given)	1.305
Cc1ccc(C)c(Oc2ccc(CNC(=O)C3CCC(=O)N3)cn2)c1 (stereo not given)	-2.356
Cc1cccc(C2CCCN(C(=O)c3ccncc3)C2)n1 (stereo not given)	137.8
O=C(NCC1CC1)C1CCC2(CCN(C(=O)c3ccncc3)CC2)O1.O=C(O)C(F)(F)F (stereo not given)	111.8
COc1cccc(CN2CC(O)CN(C(=O)C3CC3)CC2=O)c1OC (stereo not given)	103.4
Cc1nc(CN2CCN(C(C)c3nc(C4CC4)no3)CC2)no1 (stereo not given)	103.1
Cc1cc(OCC(O)c2nc3c([nH]2)CC(C)(C)CNC3=O)ccc1Cl (stereo not given)	90.28
CNC(=O)[C@@H](CC(C)C)N1CCC[C@H]1C(=O)N(C)Cc1ccccc1.Cl	3.832
CCCOC1CCCN(C(=O)c2cc(CN(CC)CC)c(CC)o2)C1 (stereo not given)	92.62
C=C(C)COc1ccccc1NC(=O)N1CCOCC(CO)C1 (stereo not given)	-7.017
Cc1c[nH]c(CN2CC[C@@]3(O)CCN(C(=O)C4CCCC4)C[C@H]3C2)n1	6.79
O=C(c1ccc2c(c1)OCO2)N1CCCC(Nc2ccc(F)cc2)C1 (stereo not given)	-14.66
CC(C)OCCCNC(=O)CN1CCC(N2CCN(C)C2=O)CC1	-1.952
CCC(=O)NCC(=O)Nc1ncc(I)cc1C	-1.135
Cc1ccc(CNC(=O)CNCC2CCN(CCO)CC2)s1	0.4784

Compound	Percent Effect [%]
CN(C)C(C(=O)N1CCC(C#N)CC1)c1ccccc1F (stereo not given)	-0.3171
Cn1cccc1C(O)CNS(=O)(=O)c1ccccc1Br (stereo not given)	6.296
CC(Cn1ccnc1)NC(=O)NCCc1ccccn1 (stereo not given)	-12.71
CCn1c(C2CCN(Cc3cc(C)n(NC(C)=O)c3C)CC2)n[nH]c1=O	1.026
Cc1c(C2CCCN(C(=O)OC(C)(C)C)C2)n2c(nc1=O)CCC2 (stereo not given)	101.7
CCC(C#N)NC(=O)c1sccc1OC (stereo not given)	86.18
O=C(C1CCCN1S(=O)(=O)C1CCCC1)N1CCSCC1 (stereo not given)	-23.1
Cc1cc(CN2CCCC2c2noc(C)n2)no1 (stereo not given)	-4.781
CCc1nc(CN2CCCN(C(=O)c3cncnc3C)CC2)cs1	14.37
CCn1c(C)cc(C(=O)NCc2cccc(NS(C)(=O)=O)c2)c1C	-5.652
Cc1noc([C@@H]2C[C@H]3OCC[C@H]3N(S(=O)(=O)N(C)C)C2)n1	112.3
CCOC(=O)CNC(=O)N1CCOC(CCc2ccccc2)C1 (stereo not given)	-4.892
Cc1nn(C)c(Oc2ccc(Cl)cc2)c1CN1CCOC(CN)C1 (stereo not given)	-15.91
CCc1nnc2n1CCN(CCS(=O)(=O)c1ccccc1)C2	5.511
COc1coc(C(=O)Nc2nc(-c3ccccn3)cs2)cc1=O	131
COc1ccc(C2CCN(S(=O)(=O)CCCC#N)CC2)cc1	-10.18
Cc1cc(C2CCCN(C(=O)c3ccc(C)[nH]c3=O)C2)n[nH]1 (stereo not given)	8.066
CCn1nc(C)c(C(C)NC(=O)c2cccc(NCC(=O)O)c2)c1C (stereo not given)	-10.01
N#CCCCn1nnc(C2(NC(=O)c3ccccc3)CCCC2)n1	-18.68
O=C(C1CCC2(CCN(CC3CC3)CC2)O1)N1CCCC1.O=C(O)C(F)(F)F (stereo not given)	-8.008
Cc1cccc(C(=O)N2CCn3c(CN4CCN(C)CC4)cnc3C2)n1	-13.05
CCC(C)NS(=O)(=O)Cc1cccc(NC(=O)C(C)C)c1 (stereo not given)	-6.422
CCC(=O)N1C[C@@H]2CCN(c3cnccn3)C[C@@H]2C1.O=C(O)C(F)(F)F	109.3
CN(C)c1cncc(-c2ccnc3c2ccn3C)n1	-34.59
CC(C)S(=O)(=O)NC(=O)c1cc(-c2cccc(Cl)c2)no1	-50.72

Source: ChEMBL document CHEMBL3988442, “University of Dundee, Small-Polar-MMV Screening Library” (2021)
